In the library only some 0.34% were active in any assay of this set; here they are far more common.
Vif-APOBEC3G blk = qHTS for Inhibitors of Vif-A3G Interactions: qHTS; DNA dC->dU-editing enzyme APOBEC-3G (Homo sapiens), Q9HC16; HeLa A3G-eYFP + Vif (tagged APOBEC3G with the HIV-1 protein that degrades it), YFP fluorescence, overnight; Potency, µM (titrated, usually from 46.1 µM), most hits filed as inhibitors; hit rate 0.076% among 410,000; AID 602310, 2012; note: nearly all actives have a fitted effect of over 60% in size
Target sequence (Q9HC16 whole entry, looked up): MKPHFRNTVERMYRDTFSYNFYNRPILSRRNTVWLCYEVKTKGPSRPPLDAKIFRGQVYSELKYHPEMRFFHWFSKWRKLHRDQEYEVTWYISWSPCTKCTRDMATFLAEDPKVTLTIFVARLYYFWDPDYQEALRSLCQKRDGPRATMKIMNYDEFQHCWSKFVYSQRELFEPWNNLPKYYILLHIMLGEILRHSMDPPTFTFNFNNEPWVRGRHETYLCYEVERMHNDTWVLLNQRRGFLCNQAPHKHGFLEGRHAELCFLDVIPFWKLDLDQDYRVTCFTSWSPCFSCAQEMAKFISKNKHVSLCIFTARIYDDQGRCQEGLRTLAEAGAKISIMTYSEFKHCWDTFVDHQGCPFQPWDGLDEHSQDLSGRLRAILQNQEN
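Read-out is eYFP fluorescence (Ex 488/Em 500-530) from Vif-expressing HeLa A3G-eYFP cells; more signal means A3G escaped Vif-mediated degradation. Cells plated overnight, compound pinned in, incubated overnight at 37 deg C.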
Vif-APOBEC3F blk = qHTS for Inhibitors of Vif-A3F Interactions: qHTS. HeLa A3F-eYFP + Vif (tagged APOBEC3F with the HIV-1 protein that degrades it), YFP fluorescence increase. Potency, µM (titrated, usually from 46.1 µM). hit rate 0.2% among 390,000. AID 602313, 2012; note: nearly all actives have a fitted effect of over 65% in size
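Fluorescence increase (Ex 488/Em 500-530) after overnight compound treatment at 37 deg C flags inhibition of Vif-driven A3F-eYFP loss in stable HeLa A3F-eYFP/Vif cells seeded overnight beforehand.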
Epigenetic derep = Quantitative High-Throughput Screen for Regulators of Epigenetic Control | murine LDR cells, GFP reporter derepression, 30 h | Potency, µM (series often up to 53.9 µM), usual class: activators | hit rate 0.2% among 280,000 | AID 1865, 2009; note: nearly all actives have a fitted effect of over 60% in size
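Reporter derepression read as number of fluorescent GFP-positive objects, 20-120 um in size, counted by laser-scanning cytometer. Mouse LDR line with an epigenetically silenced CMV-GFP locus; compound incubation 30 h, 37 C.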
Numbers stand for hits; n = inactive; u = inconclusive; x = no result shown. Calls come from the whole dose curve; as a rule, active = well fitted curve in the direction sought with a large enough effect; inconclusive = small, poorly fitted or top-dose-only effect, or another doubt; inactive = no such curve, though single readings can be large; an effect the other way counts as inactive or inconclusive.

SMILES | Vif-APOBEC3G blk | Vif-APOBEC3F blk | Epigenetic derep
COc1ccc(N/C=C/c2nc(SC)nnc2C)cc1 | n | 22.4µM | n
COc1ccccc1OC(=O)CCN1c2ccccc2Sc2ccccc21 | n | n | n
CNc1ccc(Br)cc(C(=O)/C=C/c2cccc(OC)c2OC)c1=O | n | n | u
COc1cccc(CNC(=O)CCc2nnc3n(C)c(=O)c4sccc4n23)c1 | x | x | n
COC(=O)c1c(-c2cccnc2)csc1NC(=O)c1ccc2c(c1)OCO2 | n | 10µM | x
Nc1c(C(=O)Nc2ccccc2F)sc2nc(Cc3ccccc3)cc(C(F)(F)F)c12 | n | u | 12.6µM
Cc1ccc2c(c1C)NC(=O)CC(c1ccccc1O)=N2 | n | 11.2µM | n
COc1ccc(-c2noc(CCC(=O)Nc3ccccc3Cl)n2)cc1OC | n | n | n
Oc1ccc(CN2CCC(Cc3ccccc3)CC2)c2cccnc12 | n | n | u
CC1Cc2cc(S(=O)(=O)CCC(=O)Nc3ccccc3F)ccc2N1C(=O)C1CC1 (stereo not given) | n | n | n
N#CC(C#N)=C1C=C2C=C(N3CCCCCC3)CCC2CC1 (stereo not given) | n | u | u
COc1cc2nc(=S)n3[nH]c(COc4ccccc4C)nc3c2cc1OC | n | n | n
CCOc1ccccc1CNC(=O)c1oc2c(c1C)-c1[nH]ncc1CC2 | n | n | n
CCOC(=O)N1CCN(Cc2ccccn2)CC1 | n | x | n
COC(=O)c1c(SC)nc2ccccc2c1OCc1ccccc1Cl | n | n | n
Cc1ccc2occ(CC(=O)N(Cc3ccc(Cl)cc3)C3CCS(=O)(=O)C3)c2c1 (stereo not given) | n | n | n
CCOC(=O)C1=C(Cc2ccc(F)cc2)C(=O)c2ccccc2C1=O | u | 25µM | u
COc1ccc(-c2cc(-c3cccs3)nc3sc(C#N)c(N)c23)cc1 | u | 11µM | n
ClCC1NCC(c2ccccc2Cl)c2c1[nH]c1ccccc21 (stereo not given) | u | 22.4µM | u
Cn1c(=O)c(Nc2ccc(Cl)cc2)c2c3c(cccc31)C(=O)c1ccccc1-2 | u | 5µM | u
Cc1cccc(OC(=O)CSc2nnc(-c3ccc4c(c3)OCO4)o2)c1C | n | n | n
COc1cccc2cc(-c3nc4ccccc4[nH]3)c(=O)oc12 | n | n | x
C[C@H](NC(=O)[C@@H]1CSC2c3ccccc3C(=O)N21)C(=O)NC1CCCCC1 (stereo not given in full) | n | n | x
Cc1noc(/C=C/c2ccc(-c3ccccc3Cl)o2)c1[N+](=O)[O-] | u | u | 7.08µM
COc1cc2nc(=S)n3[nH]c(CCn4nc(C)cc4C)nc3c2cc1OC | n | n | 5µM
SMILES | Vif-APOBEC3G blk | Vif-APOBEC3F blk | Epigenetic derep
COc1cc(C(=O)Nc2ccccc2-c2nc(-c3ccc(C)cc3)no2)cc(OC)c1OC | n | n | n
O=C(COC(=O)COc1ccc(Cl)cc1Cl)NC1CC1 | n | n | x
CCN(CC)/[N+]([O-])=N/OCOC(=O)c1ccccc1OC(C)=O | n | x | x
COc1ccc(C(=O)Nc2ccc3nc(N4CCC(C)CC4)cc(C)c3c2)cc1 | n | n | u
CCOC(=O)c1sc2ccccc2c1S(=O)(=O)Nc1ccc(CC)cc1 | n | n | n
CC(=O)/C(N=Nc1cc(C)ccc1O)=C(\C)O | u | 25.1µM | n
O=c1oc2ccc3ccccc3c2cc1-c1nnc(-c2ccccc2)o1 | n | n | n
C[C@H](NC(=O)[C@@H]1CSC2c3ccccc3C(=O)N21)C(=O)NC1CCCC1 (stereo not given in full) | 5.01µM | n | x
CN(C)c1ccc(/C=C/c2ccncc2)cc1 | u | 28.2µM | n
O=C(Cn1c(O)c(N=NC(=O)c2ccncc2)c2ccccc21)Nc1ccccc1 | n | n | n
Cc1ccc(C(=O)CSc2nsc(C)c2C#N)cc1 | n | n | n
Cc1cc(/C=C/c2nc3ccccc3s2)ccc1N(C)C | n | x | x
Cc1ccc(CNc2cc(C)nc3nc(-c4cccc(C)c4)nn23)cc1 | n | n | n
COc1cc(/C=N\Nc2ccc([N+](=O)[O-])cc2)ccc1OCC(=O)Nc1ccc(C)c(C)c1 | n | 10µM | 6.3µM
CCN(CC)S(=O)(=O)c1cc(-c2ccc(=O)n(C(C)C(=O)Nc3cccc(C#N)c3)n2)ccc1C (stereo not given) | n | n | n
Nc1c(C(=O)C2CC2)sc2nc(-c3cccs3)cc(C(F)(F)F)c12 | n | 0.63µM | 3.5µM
COc1ccc(S(=O)(=O)Nc2ccccc2-c2nc3ccccc3[nH]c2=O)cc1 | u | 3.55µM | x
Cc1cccc(Nc2nnc(SC/C(O)=C(\C#N)c3nc4ccccc4[nH]3)s2)c1 | n | 22µM | n
O=C(C[N+]12CN3CN(CN(C3)C1)C2)c1ccc(I)cc1 | n | x | x
CCN(CC)CCOC(=O)c1ccc(NC(=O)c2cc3cccc(OC)c3oc2=O)cc1 | n | n | n
O=C(NCCc1cccs1)c1ccc(Cl)cc1 | n | n | n
O=C1S/C(=C/c2ccc(N3CCOCC3)o2)C(=O)N1Cc1ccc(F)cc1 | u | u | 14.1µM
CCNC(=O)c1c(NC(=O)c2nc(SC)ncc2Cl)sc2c1CCCC2 | n | x | x
CCOC(=O)c1cc2c(=O)n3ccccc3nc2n(Cc2ccco2)c1=NC(=O)c1cccc(Br)c1 | n | u | n
C[C@@H]1[C@H](c2ccccc2)OCCS(=O)(=O)N1Cc1ccc(Cl)cc1 | n | x | x
SMILES | Vif-APOBEC3G blk | Vif-APOBEC3F blk | Epigenetic derep
CN(C)c1ccc(C(=O)C=Cc2ccc([N+](=O)[O-])cc2)cc1 | n | n | x
COc1ccc(Nc2nc3c(S(=O)(=O)c4ccccc4)nnn3c3ccc(Cl)cc23)cc1OC | n | n | n
COC(=O)Cn1c2ccccc2c2nc3ccccc3nc21 | n | u | x
Cc1cc(C)c2c(N)c(C(=O)Nc3ccccc3C(F)(F)F)sc2n1 | n | n | n
CCOc1ccc(Cn2c3ccc(OC)cc3c3nc4ccccc4nc32)cc1 | u | 11µM | n
CCC(=O)NC(=S)Nc1cccc(Cl)c1N1CCCC1 | n | 10µM | n
O=C(Nc1ccc(Cl)cn1)c1cccc(S(=O)(=O)N2CCCCC2)c1 | n | n | x
c1ccc(-c2cc3c(ccc4nonc43)nn2)cc1 | n | n | n
COc1cc(C(=O)NCC(c2cccs2)S(=O)(=O)c2ccc(F)cc2)cc(OC)c1OC (stereo not given) | n | n | n
COc1ccc(CNC(=O)CSc2nnc(C)c3c(C)n(-c4ccccc4)nc23)c(OC)c1 | n | n | n
COc1ccc(CN(CC(=O)NC2CCCC2)C(=O)CCC(=O)Nc2nc(C)cs2)cc1 | n | n | x
CCc1ccc(CNC(=O)CN2C(=O)CSc3c2c(C)nn3-c2ccccc2)cc1 | n | n | n
CN(C)c1ccc(/C=C\C=C/c2ccnc3ccccc23)cc1 | n | x | x
CC(=O)C1=C(C)NC(SCC(=O)c2ccc(Cl)cc2)=C(C#N)C1c1ccco1 (stereo not given) | u | 25.1µM | n
Oc1ccc(CN2CCc3ccccc3C2)c2cccnc12 | n | n | 3.5µM
O=C1CC(c2ccccc2)Sc2ccccc2N1Cc1ccccc1F (stereo not given) | n | n | n
CCc1ccc(C2C(C#N)=C(N)SC(N)=C2C#N)cc1 | u | u | n
C/C(=N\NC(=O)Cc1ccccc1)c1ccc(Br)s1 | n | n | x
CCOc1cccc(/C=C(/C#N)c2nc3ccccc3[nH]2)c1OCC(=O)O | n | n | x
